# In PubChem BioAssay (Tox21):
# Records with an inconclusive call do not appear. A call without a number means that no potency is given here. A number with no mark means an inactive call. Active and inactive are the calls of the source. Calls come from the whole dose curve; as a rule, active = well fitted cell-killing curve with a large enough effect in the repeat runs; inconclusive = weak or mixed curves, or effect the other way; inactive = flat fitted curve, though single readings scatter.
# Key:
# [1] = cAMP Responsive Elements (CRE) small molecule antagonists, cell-based qHTS assay: qHTS cell viability counter screen (AID 2060913); note: nearly all actives have a fitted effect of over 40% in size
# Procedure, shortened: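 CRE-bla HEK293T cells were seeded in assay medium with 10% dialyzed FBS, incubated 18 hrs at 37 C, then exposed to compounds plus 0.25 uM final NKH477 for 3 hrs. Viability was read by CellTiter-Glo luminescence after 30 min, in the same wells.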
# [2] = cAMP Responsive Elements (CRE) small molecule agonists, cell-based qHTS assay: qHTS cell viability counter screen (AID 2060914); note: potency is the fitted concentration of half-maximal effect;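 note: viability read after 3 h of compound exposure; nearly all actives have a fitted effect of over 50% in size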
# Procedure, shortened: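 CRE-bla HEK293T cells in 10% dialyzed FBS medium were exposed to compounds for 3 h at 37C after 18 h plating. CellTiter-Glo was then added in the same wells, and luminescence was read after 30 min at room temperature.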
compound,measurement,setting,value
CC1(C)[C@@H](OC(=O)CCC(=O)O)CC[C@]2(C)[C@H]3C(=O)C=C4[C@@H]5C[C@@](C)(C(=O)O)CC[C@]5(C)CC[C@@]4(C)[C@]3(C)CC[C@@H]12,Potency,[1],inactive
same,Potency,[2],inactive
CCC[Si](OC)(OC)OC,Potency,[1],inactive
same,Potency,[2],inactive
CC/C=C\CC1=C(C)CCC1=O,Potency,[1],inactive
same,Potency,[2],inactive
CC1(C)CC(O)CC(C)(C)N1,Potency,[1],inactive
same,Potency,[2],inactive
CCCc1c(OCCCCc2nn[nH]n2)ccc(C(C)=O)c1O,Potency,[1],inactive
same,Potency,[2],inactive
CC(C)(O)CCc1ccccc1,Potency,[1],inactive
same,Potency,[2],inactive
C=CCCCCCCCCCCC,"viability change, negative = cytotoxic",[1],-1.65% [at 8.39 µM]
same,"activity change, negative = cytotoxicity",[2],-4.53% [at 8.39 µM]
C=C(C)C1CC=C(C)C(OC(C)=O)C1 (stereo not given),Potency,[1],inactive
same,Potency,[2],inactive
C#CC(C)N(C)C(=O)Nc1ccc(Cl)cc1 (stereo not given),Potency,[1],inactive
same,Potency,[2],inactive
CC1(C)NC(=O)N(c2ccc([N+](=O)[O-])c(C(F)(F)F)c2)C1=O,Potency,[1],inactive
same,Potency,[2],inactive
CCCCCO,Potency,[1],inactive
same,Potency,[2],inactive
Nc1ccn([C@@H]2O[C@H](CO)[C@@H](O)C2(F)F)c(=O)n1,Potency,[1],inactive
same,Potency,[2],inactive
O=[N+]([O-])c1ccc(O)cc1,Potency,[1],inactive
same,Potency,[2],inactive
Nc1c2c(nc3c1CCC3)CCCC2,Potency,[1],inactive
same,Potency,[2],inactive
CCCCCCCCCCCCCCCC(=O)NCCO,Potency,[1],inactive
same,Potency,[2],inactive
N#CCC(=O)NN,Potency,[1],inactive
same,Potency,[2],inactive
CCO[C@@H]1O[C@H](C(COCc2ccccc2)OCc2ccccc2)[C@H](OCc2ccccc2)[C@H]1O (stereo not given in full),Potency,[1],inactive
same,Potency,[2],inactive
CCc1cc(Cl)c(OC)c(C(=O)NC[C@@H]2CCCN2CC)c1O,Potency,[1],inactive
same,Potency,[2],inactive
CC/C=C/CCO,Potency,[1],inactive
same,Potency,[2],inactive
NC(=S)Nc1cccc2ccccc12,"viability change, negative = cytotoxic",[1],19.4% [at 8.39 µM]
same,"activity change, negative = cytotoxicity",[2],-4.32% [at 8.39 µM]
CC1CNCC(C)O1 (stereo not given),Potency,[1],inactive
same,Potency,[2],inactive
CCCCC(CC)COC(=O)CCCCCCCC(=O)OCC(CC)CCCC (stereo not given),Potency,[1],inactive
same,Potency,[2],inactive
CC(C)C(O)C(C)(C)CO (stereo not given),Potency,[1],inactive
same,Potency,[2],inactive
CC(C)=CCOc1ccc(/C=C/C(=O)c2ccc(OCC=C(C)C)cc2OCC(=O)O)cc1,Potency,[1],inactive
same,Potency,[2],inactive
COc1ccc(CCO)cc1,Potency,[1],inactive
same,Potency,[2],inactive
CC/C=C\CC/C=C/CO,Potency,[1],inactive
same,Potency,[2],inactive
Oc1cc(O)c(Cl)cc1Cl,Potency,[1],inactive
same,Potency,[2],inactive
N#CCCNCCC#N,Potency,[1],inactive
same,Potency,[2],inactive
COC(=O)c1cccc(C(=O)OC)c1,Potency,[1],inactive
same,Potency,[2],inactive
OCc1c2ccccc2cc2ccccc12,Potency,[1],inactive
same,Potency,[2],inactive
C/C(=C(\CCOP(=O)(O)O)SC(=O)c1ccccc1)N(C=O)Cc1cnc(C)nc1N,"viability change, negative = cytotoxic",[1],1.04% [at 8.39 µM]
same,"activity change, negative = cytotoxicity",[2],-13.5% [at 8.39 µM]
CCCn1cc[n+](C)c1C,Potency,[1],inactive
same,Potency,[2],inactive
O=C(CN1CCN(Cc2ccc3c(c2)OCO3)CC1)N1c2ccccc2Sc2ccccc21,Potency,[1],inactive
same,Potency,[2],inactive
C/C=C/c1ccc(OC)cc1,Potency,[1],inactive
same,Potency,[2],inactive
C=C(C)C(=O)OCC(C)O (stereo not given),Potency,[1],inactive
same,Potency,[2],inactive
NC(=S)NC(N)=S,Potency,[1],inactive
same,Potency,[2],inactive
CC(=O)OCC=C(C)C,Potency,[1],inactive
same,Potency,[2],inactive
CC(=O)NCCCS(=O)(=O)O,Potency,[1],inactive
same,Potency,[2],inactive
C/C=C1/C(=O)C[C@H]2[C@@H]3CCC4=CC(=O)CC[C@]4(C)[C@H]3CC[C@]12C,Potency,[1],inactive
same,Potency,[2],inactive
Cc1nnc(NS(=O)(=O)c2ccc(N)cc2)s1,Potency,[1],inactive
same,Potency,[2],inactive
O=C(O)c1cccc(Oc2ccccc2)c1,Potency,[1],inactive
same,Potency,[2],inactive
O=C(O)c1cc(-c2ccccc2)nc2ccccc12,Potency,[1],inactive
same,Potency,[2],inactive
CC(=O)Oc1ccc(C(=C2CCCCC2)c2ccc(OC(C)=O)cc2)cc1,Potency,[1],inactive
same,Potency,[2],inactive
CC(C)=CCCC(C)CC=O (stereo not given),Potency,[1],inactive
same,Potency,[2],inactive
CC1=CC[C@H](CC=O)C1(C)C,Potency,[1],inactive
same,Potency,[2],inactive
O=C(O)c1ccccc1,Potency,[1],inactive
same,Potency,[2],inactive
COc1cc(/C=C/C(N)=O)cc(OC)c1OC,Potency,[2],inactive
COC(=O)Cc1cccc2ccccc12,Potency,[1],inactive
same,Potency,[2],inactive
CC(C)(C)CC(C)(C)c1ccc(O)c(Cc2ccc(Cl)cc2Cl)c1,Potency,[2],13.3 µM (active)
CC(=O)O[Si](C)(OC(C)=O)OC(C)=O,Potency,[1],inactive
same,Potency,[2],inactive
CCCN(CCC)C(=O)C(CCC(=O)O)NC(=O)c1ccccc1 (stereo not given),Potency,[1],inactive
same,Potency,[2],inactive
